Target: NT5C3L
Assay: pooled miR-30 sensor sort-seq; sequence = guide strand
Settings: shRNA
Also: reference of the scale not given here.

Row | Sequence | sensor-assay potency score (higher = more potent)
1 | TTGGACTCTCTAACCACCTGGG | 0.443
2 | TTGTGTGCTTTGGTCCACCATT | -1.32
3 | TCAGAAATCACCTGTAACCGGT | -0.094
4 | TAGAGCACTGACATGCTGTGGT | 0.517
5 | TTTCCATTATATGCAAACCTGC | -1.3

Target: NTHL1
Assay: as above
Settings: shRNA

Row | Sequence | sensor-assay potency score (higher = more potent)
6 | TTGGTTGCCTTCTTGGTCCACC | -0.633
7 | TAGATGAGCTTGCCCAGCGTGG | -1.11
8 | TATTTCACCTTGCTCCTCCAGA | -0.193
9 | TTCTGTGCACATGCGTGTCCAC | -0.487
10 | TCATCTGTCTGCAGGATGCTGT | -0.751
11 | TTGATGTATTTCACCTTGCTCC | -0.737
12 | TTTTTGTTCCTCATGGCACGGA | 0.281
13 | ATGTATTTCACCTTGCTCCTCC | 0.0621
14 | TTTTCCTCGCTTCTGCTGCAGC | -0.814
15 | ATCAGTGACAGCAGCACCTGGT | -0.43
16 | TTCTTGGTCCACCTCAGCCTGT | -1.58
17 | TTGACCAGCTGTTGCTGCCAGT | -1.05

Target: NTM
Assay: as above
Settings: shRNA

Row | Sequence | sensor-assay potency score (higher = more potent)
18 | TTGGCTTCTGAAATGTATGGTG | 0.211
19 | AATCAGTCTTTTGTCATCCTTG | -0.561
20 | TTGCACAATGAGGTGGACCCTA | -0.498
21 | TCTGTCTGCACCGAGCAGGTGT | -0.506
22 | TTGTCTGTCTGCACCGAGCAGG | -0.782
23 | TTCTTTCCTTCAATCAGTCTTT | -0.442
24 | TTTGTCATCCTTGTACCACTGG | 0.733
25 | TTGCTCAGAAGGACCACGCGAG | -0.271
26 | TTGAAGAAGATGAGTTTTGAGA | -0.515

Target: NTRK2
Assay: as above
Settings: shRNA

Row | Sequence | sensor-assay potency score (higher = more potent)
27 | TTGATGTGCTGAACAAATGTGT | 0.264
28 | TTTAGTACAGATGTATTTGGAC | -0.241
29 | TTTCCTAGACAAACTCGTCAGT | -0.24
30 | TATGAAACAAAACAAAACCTTT | -1.09
31 | TTCAACATCATCTTCGTTGATG | -0.198
32 | TTTATCAGTGACGTCTGTGGAA | -0.0514
33 | TTGTTTGACAGCTGGTACCAGG | -0.771
34 | TTCACTGCCACCAAGATCTTGT | 0.258
35 | TTGCCTTTCACAGTGAATGGAA | 0.0334
36 | TATTAGGAACCGGATCACCTGC | -1.01
37 | TCGTTGATGATTTCTAACCTTT | -0.793
38 | TATAGAACCACTGAAGCGCTGG | 0.358

From the OligoGym collection
